Results filed as inconclusive are left out. Activity calls are given as the source filed them. Rule for the calls, unless noted: active = hit-call score of the fitted dose curve at least 0.9, where 1 is the maximum; inactive = score below 0.9.
Key:
[1] = CCTE_Shafer_MEA_dev_firing_rate_mean: CCTE's Neural Network Formation Assay for Mean Firing Rate, Shafer Lab (AID 2284031)
In short: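 Primary rat cortical neurons on 48-well, 16-electrode MEAs (PEI-coated, laminin at plating), exposed from day 0 with compound renewed at DIV 5 and 9. Spikes recorded DIV 5, 7, 9, 12; well-mean firing rate collapsed to trapezoidal AUC, loss-of-signal vs DMSO.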

[2] = CCTE_Shafer_MEA_dev_per_burst_spike_percent: CCTE's Neural Network Formation Assay for Percent of Spikes in a Burst, Shafer Lab (AID 2284032);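 note: fitted as a decrease in burst spike percentage below DMSO baseline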
In short: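 Rat primary cortical neurons on 16-electrode MEA wells, dosed from plating day 0 for 12 days with renewal on DIV 5 and 9; spikes-in-bursts percentage averaged over bursting electrodes, collapsed as AUC across days 5, 7, 9, 12; loss direction versus DMSO.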

[3] = CCTE_Shafer_MEA_dev_active_electrodes_number: CCTE's Neural Network Formation Assay for Number of Active Electrodes, Shafer Lab (AID 2284040; active = hit-call score of the fitted dose curve at least 0.9, where 1 is the maximum;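 note: potency for loss of active electrodes versus DMSO so lower counts are hits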)
In short: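 Rat cortical primary cultures, 1.5 x 10^5 cells/well, PEI-coated MEA, laminin drop. Continuous exposure DIV 0–12; full media/compound change DIV 5, 9. Readout: electrodes with mean firing ≥5 spikes/min; AUC across days; loss vs DMSO.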

[4] = CCTE_Shafer_MEA_dev_burst_rate: CCTE's Neural Network Formation Assay for Burst Rate, Shafer Lab (AID 2284042)
In short: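 Primary rat cortical neurons on PEI-coated 48-well MEA plates (laminin added with cells at plating) (16 electrodes/well), exposed from plating to day 12, dosing renewed at DIV 5 and 9. Burst rate averaged over active electrodes, recorded DIV 5, 7, 9, 12, summarized as AUC; loss versus DMSO.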

[5] = CCTE_Shafer_MEA_dev_bursting_electrodes_number: CCTE's Neural Network Formation Assay for Number of Bursting Electrodes, Shafer Lab (AID 2284043; active = hit-call score of the fitted dose curve at least 0.9, where 1 is the maximum;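 note: potency is for loss of bursting electrodes relative to DMSO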)
In short: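 Primary rat cortical neurons plated on 16-electrode MEA wells, exposed from day 0 with compound renewed at DIV 5 and 9. Electrodes bursting ≥1 burst per 2 min counted on days 5, 7, 9 and 12; trapezoidal AUC across days, fitted for loss versus DMSO.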

[6] = CCTE_Shafer_MEA_dev_per_burst_interspike_interval: CCTE's Neural Network Formation Assay for Burst Interspike Interval, Shafer Lab (AID 2284044);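 note: mean spike spacing inside bursts as AUC over recordings on days 5 7 9 12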
In short: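 Primary rat cortical neurons on 48-well MEA plates, exposed from day 0 through day 12, treatment renewed at DIV 5 and 9. Within-burst interspike interval recorded days 5, 7, 9, 12, well-averaged, summarised as AUC; negative fit versus DMSO.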

[7] = CCTE_Shafer_MEA_dev_burst_duration_mean: CCTE's Neural Network Formation Assay for Mean Burst Duration, Shafer Lab (AID 2284045)
In short: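 Primary rat cortical neurons on 48-well 16-electrode MEA plates, exposed from day 0 with renewal at DIV 5 and 9; spontaneous activity recorded on days 5, 7, 9, 12. Well-mean burst duration across bursting electrodes, collapsed as trapezoidal AUC; DMSO baseline.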

[8] = CCTE_Shafer_MEA_dev_interburst_interval_mean: CCTE's Neural Network Formation Assay for Mean Interburst Interval, Shafer Lab (AID 2284046);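 note: well-mean interburst interval of bursting electrodes as AUC over four recording days; curve fitted for decrease in interburst interval relative to DMSO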
In short: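 Recordings on days 5, 7, 9 and 12 give well-mean interburst interval across actively bursting electrodes, summarized as area under the curve. Cultures: rat cortical neurons, continuous exposure from day 0, compound renewed at feeds; decrease analyzed versus DMSO.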

[9] = CCTE_Shafer_MEA_dev_inter_network_spike_interval_mean: CCTE's Neural Network Formation Assay for Mean Inter-network Spike Interval, Shafer Lab (AID 2284047)
In short: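 Primary rat cortical neurons on 16-electrode MEA wells, exposed from plating day 0 through DIV 12, compound renewed at DIV 5 and 9 media changes. Mean interval between network-spike peaks recorded DIV 5, 7, 9, 12; collapsed as trapezoidal AUC, fitted downward versus DMSO.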

[10] = CCTE_Shafer_MEA_dev_network_spike_peak: CCTE's Neural Network Formation Assay for Mean Number of Electrodes in Network Spike, Shafer Lab (AID 2284049);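 note: fitted for loss of signal meaning fewer electrodes in network spikes than DMSO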
In short: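 Network-spike peak electrode count from recordings on days 5, 7, 9 and 12 was combined as trapezoidal area under the curve. Rat cortical cultures were treated continuously from plating, with compound renewed at each feed (DIV 5, 9); fits versus DMSO.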

[11] = CCTE_Shafer_MEA_dev_spike_duration_mean: CCTE's Neural Network Formation Assay for Mean Spike Duration, Shafer Lab (AID 2284051);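 note: mean network spike duration pooled as area under curve over DIV 5 to 12 recordings; potency for a decrease in mean network spike duration versus DMSO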
In short: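 Primary rat cortical neurons on 16-electrode MEA wells (PEI-coated, laminin in plating drop), exposed from plating through DIV 12 with compound renewed at DIV 5 and 9. Mean network-spike duration recorded DIV 5, 7, 9, 12; trapezoidal AUC across days, DMSO baseline.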

[12] = CCTE_Shafer_MEA_dev_network_spike_duration_std: CCTE's Neural Network Formation Assay for Standard Deviation of Network Spike Duration, Shafer Lab (AID 2284052);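 note: area under curve of spike duration SD across recording days 5 to 12; hits are decreases in network spike duration SD versus DMSO vehicle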
In short: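 Primary rat cortical neurons on PEI-coated 16-electrode MEA wells, exposed from plating day 0 through day 12 with compound renewed at DIV 5 and 9. Network spike duration SD recorded on days 5, 7, 9, 12, collapsed as trapezoidal AUC; loss-of-signal fit versus DMSO.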

[13] = CCTE_Shafer_MEA_dev_per_network_spike_spike_number_mean: CCTE's Neural Network Formation Assay for Mean Number of Spikes in a Network Spike, Shafer Lab (AID 2284053);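 note: fitted as decrease in spikes per network spike relative to DMSO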
In short: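 Primary rat cortical neurons on 48-well, 16-electrode MEA plates were exposed from plating to DIV 12, with dosing renewed on DIV 5 and 9. Spikes per network spike (0.05 s peak window) were recorded on DIV 5, 7, 9 and 12 and collapsed as trapezoidal AUC versus DMSO.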

[14] = CCTE_Shafer_MEA_dev_per_network_spike_spike_percent: CCTE's Neural Network Formation Assay for Percent of Spikes in a Network Spike, Shafer Lab (AID 2284054)
In short: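 Rat primary cortical neurons were grown on 48-well MEA plates (16 electrodes/well), exposed from plating day 0 through day 12, with treatment renewed on DIV 5 and 9. Percent of spikes within 0.05 s network-spike peaks was measured, summarised as AUC across days 5, 7, 9, 12.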

[15] = UKN5_HCS_SBAD2_cell_viability: Viability Assessment in the University of Konstanz (UKN) Leist Lab Neurite Outgrowth Assay in human iPSC-derived immature Dorsal Root Ganglia Neurons (UKN5) (AID 2284056)
In short: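 iPSC-derived immature peripheral neurons (SBAD2) seeded on Matrigel with CHIR99021, SU5402 and DAPT, dosed 1 h later for 24 h. Viability from Hoechst H-33342 and calcein-AM live staining, high-content imaging; bidirectional fit versus DMSO.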

[16] = CCTE_Shafer_MEA_dev_LDH: CCTE's Lactate Dehydrogenase Assay for Cytotoxicity in the Neural Network Formation Assay, Shafer Lab (AID 2284068; active = hit-call score of the fitted dose curve at least 0.9, where 1 is the maximum;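 note: exposure for twelve days from plating with re-dosing on DIV 5 and 9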)
In short: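 Primary rat cortical neurons were plated on PEI/laminin MEA plates and exposed from day 0 for twelve days, with compound renewed at DIV 5 and 9. Cytotoxicity was determined by spectrophotometric LDH assay relative to DMSO.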

[17] = UKN5_HCS_SBAD2_neurite_outgrowth: University of Konstanz (UKN) Leist Lab Neurite Outgrowth Assay in human iPSC-derived immature Dorsal Root Ganglia Neurons (UKN5) (AID 2284070); conditions: actives raise or lower the signal
In short: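 Human iPSC-derived immature DRG neurons (SBAD2) on Matrigel with CHIR99021 (1.5 uM), SU5402 (5 uM), DAPT (5 uM); compounds added 1 h post-seeding for 24 h. Calcein-AM neurite area imaged; bidirectional fit vs DMSO.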

[18] = CCTE_Shafer_MEA_dev_AB: CCTE's Alamar Blue Assay for Cytotoxicity in the Neural Network Formation Assay, Shafer Lab (AID 2284083; active = hit-call score of the fitted dose curve at least 0.9, where 1 is the maximum;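 note: twelve days of exposure from plating with re-dosing on DIV 5 and 9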)
In short: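 Primary rat cortical neurons on PEI-coated 48-well MEA plates, 1.5 x 10^5 cells/well in laminin drop; compound exposure from day 0 of plating for twelve days, renewed at medium changes on DIV 5 and 9. Viability read as resazurin reduction by fluorescence, relative to DMSO.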

[19] = CCTE_Shafer_MEA_dev_mutual_information_norm: CCTE's Neural Network Formation Assay for Mutual Information Normalization, Shafer Lab (AID 2284091)
In short: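 Primary rat cortical neurons on PEI-coated 48-well MEA plates, 1.5 x 10^5 cells/well, exposed from day 0 through day 12 with re-dosing at DIV 5 and 9. Mutual information between electrodes recorded days 5, 7, 9, 12; trapezoidal AUC, loss-of-signal fit versus DMSO.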

[20] = CCTE_Shafer_MEA_dev_correlation_coefficient_mean: CCTE's Neural Network Formation Assay for Mean Correlation Coefficient, Shafer Lab (AID 2284093);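 note: well mean pairwise spike train correlation integrated as AUC over recording days 5 to 12; potency fitted for loss of correlation relative to DMSO vehicle wells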
In short: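 Spontaneous activity recorded on days 5, 7, 9 and 12 post-plating; pairwise spike correlations are averaged across active electrodes and collapsed to an area-under-curve. Rat cortical cultures are dosed from plating through 12 days, with compound renewed at media changes.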

[21] = UKN2_HCS_IMR90_neural_migration: University of Konstanz (UKN) Leist Lab Neural Crest Cell Migration Assay in human induced IMR90 Pluripotent Stem Cells (UKN2) (AID 2284204); conditions: actives raise or lower the signal
In short: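 iPSC-derived IMR90 neural crest cells seeded around stoppers on PLO/laminin/fibronectin; migration started in N2-S medium with EGF/FGF, compounds added after 24 h for 24 h. Migration into cell-free area imaged after calcein-AM/Hoechst staining; bidirectional fit versus DMSO.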

[22] = IUF_NPC1b_proliferation_BrdU_72hr: Leibniz Research Institute for Environmental Medicine (IUF) 72-hour Neural Progenitor Cell Bromodeoxyuridine (BrdU) Proliferation Assay (NPC1b) (AID 2284207)
In short: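 BrdU luminescence ELISA quantified DNA synthesis over the last 16 h of a 72 h exposure, fitted against DMSO. Primary hNPC spheres from gestational week 16-19 cortex grown with EGF/FGF at 37C, pH 7.2-7.6.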

[23] = IUF_NPC1a_proliferation_area_72hr: Leibniz Research Institute for Environmental Medicine (IUF) 72-hour Neural Progenitor Cell Proliferation Area Assay (NPC1a) (AID 2284208)
In short: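 Single 0.25–0.35 mm human fetal neural progenitor spheres in proliferation medium with EGF and FGF, exposed 72 h from plating without renewal at 37C, pH 7.2-7.6. Sphere area growth measured by automated phase-contrast imaging, relative to DMSO.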

Measured: AC50

CC(=O)[O-].CC(=O)[O-].O.O.O.[Pb+2]
active: [2] 23.5 µM | [3] 22.3 µM | [5] 18.5 µM | [10] 12.5 µM | [11] 22.2 µM | [13] 20.2 µM | [14] 15 µM | [15] 17.7 µM | [16] 23.7 µM | [18] 24 µM | [20] 19.7 µM | [21] 32.8 µM
inactive: [1] | [4] | [6] | [7] | [8] | [9] | [12] | [17] | [19] | [22] | [23]
